Screening data: PubChem BioAssay, several laboratories
Only some compounds are listed: those with a hit (about 3.9% of all), similar ones and a draw of the others.
HIF act: HIF pathway transcriptional activators, primary screen, cell-based, U2OS HRE-luciferase, luminescence; U2OS HRE-luciferase reporter; normalized: DMSO 0%, desferrioxamine 100%; activation, % at 7.5 µM (by protocol); hit rate 0.32% among 300,000; AID 1910, 2009;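 active = mean activation of at least 10% of the iron chelator positive control signal, with at least half of replicates also reaching 10%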
PLCb3 inh: human PLC-beta3 inhibitors, primary screen, biochemical, fluorescence | 1-phosphatidylinositol 4,5-bisphosphate phosphodiesterase beta-3 (Homo sapiens), Q01970 | Purified PLC-beta3, fluorogenic substrate | inhibition, % at 12.2 µM | hit rate 0.18% among 370,000 | AID 720704, 2013; in the data active = inhibition above about 11%
Target sequence (Q01970 whole entry, looked up): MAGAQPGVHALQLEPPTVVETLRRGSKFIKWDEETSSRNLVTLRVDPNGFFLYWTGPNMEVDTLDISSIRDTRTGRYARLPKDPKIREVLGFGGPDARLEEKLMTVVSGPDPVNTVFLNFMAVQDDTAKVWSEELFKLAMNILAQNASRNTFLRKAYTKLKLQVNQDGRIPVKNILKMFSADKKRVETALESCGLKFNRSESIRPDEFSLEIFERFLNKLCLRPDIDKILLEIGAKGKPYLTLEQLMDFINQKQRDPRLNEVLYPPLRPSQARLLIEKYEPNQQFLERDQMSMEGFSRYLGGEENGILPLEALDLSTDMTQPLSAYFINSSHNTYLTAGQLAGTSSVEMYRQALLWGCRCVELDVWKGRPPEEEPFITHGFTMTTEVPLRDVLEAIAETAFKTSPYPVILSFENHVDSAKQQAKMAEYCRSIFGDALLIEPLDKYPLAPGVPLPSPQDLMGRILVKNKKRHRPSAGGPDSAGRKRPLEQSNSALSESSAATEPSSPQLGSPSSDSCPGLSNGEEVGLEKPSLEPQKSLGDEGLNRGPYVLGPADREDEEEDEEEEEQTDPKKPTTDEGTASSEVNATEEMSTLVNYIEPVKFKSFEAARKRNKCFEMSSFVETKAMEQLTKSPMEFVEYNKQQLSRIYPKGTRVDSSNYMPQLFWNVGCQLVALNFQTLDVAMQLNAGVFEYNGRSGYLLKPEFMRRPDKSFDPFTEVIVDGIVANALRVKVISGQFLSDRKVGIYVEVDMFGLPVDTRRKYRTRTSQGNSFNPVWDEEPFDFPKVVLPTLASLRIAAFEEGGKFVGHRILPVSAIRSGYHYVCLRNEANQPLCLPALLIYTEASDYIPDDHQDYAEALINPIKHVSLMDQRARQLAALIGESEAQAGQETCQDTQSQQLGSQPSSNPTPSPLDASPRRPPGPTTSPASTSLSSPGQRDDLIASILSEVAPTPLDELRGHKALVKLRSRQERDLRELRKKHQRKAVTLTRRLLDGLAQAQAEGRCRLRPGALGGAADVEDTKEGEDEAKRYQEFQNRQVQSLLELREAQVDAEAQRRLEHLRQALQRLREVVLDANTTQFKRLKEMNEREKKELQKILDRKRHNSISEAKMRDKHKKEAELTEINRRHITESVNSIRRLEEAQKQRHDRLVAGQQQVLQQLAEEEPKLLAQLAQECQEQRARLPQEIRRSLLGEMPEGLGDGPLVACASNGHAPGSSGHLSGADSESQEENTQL
PLCg1 inh: PLC-gamma1 enzyme inhibitors, primary screen, biochemical, fluorescence, purified enzyme; 1-phosphatidylinositol 4,5-bisphosphate phosphodiesterase gamma-1 (Homo sapiens), P19174; fluorogenic substrate; inhibition, % at 12.2 µM; hit rate 0.84% among 370,000; AID 720700, 2013; in the data active = inhibition above about 9.5%
AHR act: AHR activators, primary screen, cell-based, luminescence, luciferase reporter, human. hit rate 2.5% among 320,000. Aryl hydrocarbon receptor (Homo sapiens), P35869. activation, % at 5 µM. AHR-responsive luciferase reporter cells. AID 2796, 2010; in the data active = activation above about 47%
sPLA2-III inh: human group III sPLA2 inhibitors, primary screen, biochemical, QFRET, BODIPY PC-A2 liposome substrate | Group 3 secretory phospholipase A2 (Homo sapiens), Q9NZ20 | QFRET BODIPY PC-A2 liposome hydrolysis, fluorescence | inhibition, % at 12.2 µM | hit rate 0.56% among 370,000 | AID 743126, 2013;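 active = inhibition above mean plus 3 SD of compounds lying within the high and low control bounds, cut at about 19% in these data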
CR mimetic SO: reduction of superoxide in aged yeast, primary screen, HTS. S. cerevisiae aged cells, superoxide DHE fluorescence; hits give low values. hit rate 0.18% among 330,000. AID 2690, 2010. superoxide response (% of plate mean), % at 10 µM;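 active = superoxide response under a set limit, about three screen SD below normal, cut at about 65% in these data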;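 note: yeast aged for seven days with compound at 30 °C before DHE staining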
AHR act cf: AHR activators, confirmation, cell-based, luminescence, luciferase reporter, human; shares compounds with AHR act; human cells, AHR-responsive luciferase reporter; activation, % at 9 µM; hit rate 87% among 2,300; AID 2845, 2010; in the data active = activation above about 49%;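 note: HepG2 hepatoma cells carrying a DRE-driven firefly luciferase reporter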
PXR act counter: human PXR activators, counter-screen for AHR activator project, cell-based, luciferase luminescence | cell-based PXR reporter | hit rate 88% among 2,300 | AID 434939, 2010 | activation, % at 11.6 µM | shares compounds with AHR act; in the data active = activation above about 11%;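 note: human hepatoma DPX-2 cells expressing full-length human PXR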
Hits are given with their value; – = inactive; · = no result shown.

SMILES | HIF act | PLCb3 inh | PLCg1 inh | AHR act | sPLA2-III inh | CR mimetic SO | AHR act cf | PXR act counter
S=C1NC(c2cccs2)=CC(c2ccc(Br)cc2)N1 (stereo not given) | – | – | – | 117 | – | – | 111 | 60
NC(CCc1ccccc1)c1csc(NC(=O)Nc2cccc(C(F)(F)F)c2)n1 (stereo not given) | · | – | – | · | – | · | · | ·
COc1ccccc1NC(=S)OC1CCC12CCC(c1ccccc1)CC2 (stereo not given) | · | – | – | · | – | · | · | ·
COc1cccc(C2=NC(C)(C)NC(c3ccccc3O)C2)c1 (stereo not given) | · | – | – | 82.3 | – | – | – | 52.0
Cn1c(NC(=O)CCc2ccccc2)cc(=O)n(C)c1=O | – | – | – | 149 | – | – | 109 | 24
C=c1[nH]cc(C(C)c2c(C)n(C)c3ccccc23)/c1=C/C (stereo not given) | · | – | – | · | – | · | · | ·
CCc1nnc(NC(=O)c2sc3nc4c(cc3c2N)CCCCC4)s1 | – | – | – | 124 | – | – | – | 36
O=S1(=O)c2ccc(N3CCSCC3)cc2Oc2ccccc2CN1Cc1cn(Cc2cccc(C(F)(F)F)c2)nn1 | · | – | – | · | – | · | · | ·
CC(=O)Oc1c2occc2cc2ccc(=O)oc12 | – | – | – | – | – | – | · | ·
C=CC[C@@H](CC(=O)OC(C)(C)C)C(=O)OC[C@@H]1CCCN1C(=O)[C@@H](CC=C)CC(=O)N[C@@H](CO)Cc1ccccc1 | · | – | – | – | – | – | · | ·
Oc1ccc(CN2CCCCC2)c2cccnc12 | – | – | – | – | – | – | · | ·
COCCN1C(=O)Cc2c1nc(N)c1c(N)nc(N3CCN(c4ccc(F)cc4)CC3)c(C#N)c21 | – | – | – | – | – | – | · | ·
O=C1c2ccccc2-c2nc3ccccc3nc21 | – | – | – | 114.8 | – | – | 148.9 | ·
CCCCn1c(N)c(N(CC(C)C)C(=O)C2CC(=O)N(Cc3ccccc3)C2)c(=O)[nH]c1=O (stereo not given) | – | – | – | – | – | – | · | ·
COc1ccc(C(=O)COc2ccccc2C#N)cc1 | – | – | – | 90 | – | – | 67 | 23
O=C(c1c(F)cccc1F)N1CCC(Oc2cccnc2)CC1 | · | – | – | · | – | · | · | ·
Cn1c(=O)c(=O)n(C)c2cc(N3CCCC3)c(NS(=O)(=O)c3ccc(F)cc3)cc21 | – | – | – | – | – | – | · | ·
Cc1cc(Br)ccc1NC(=O)c1sc2ncnc(N3CCN(c4ccccn4)CC3)c2c1C | – | – | – | 80 | – | – | 91 | 19
CC(C)c1ccc(NC(=O)C2Cc3c(-c4ccc(Cl)cc4)ccnc3O2)cc1 (stereo not given) | · | – | – | · | – | · | · | ·
O=[N+]([O-])c1cc([N+](=O)[O-])c(Oc2cc(Cl)ccc2Cl)cc1NC1CCCCCCC1 | – | – | – | – | – | – | · | ·
O=C1c2ccccc2C(O)(c2ncc[nH]2)N1CCc1ccccc1 (stereo not given) | – | – | – | 98 | – | – | 105 | 24
O=C(O)C1CCC(N2C(=O)c3c(Cl)c(Cl)c(Cl)c(Cl)c3C2=O)CC1 (stereo not given) | – | · | · | – | · | – | · | ·
O=C(NC(c1ccccc1)c1ccccc1)c1ccc(CO)cc1 | – | – | – | – | – | – | · | ·
COc1ccc(NC(=O)c2cc(C3CCCCN3S(=O)(=O)c3ccccc3)on2)c(C)c1 (stereo not given) | · | – | – | · | – | · | · | ·
O=C(/C=C/c1ccc(F)cc1)N1CCc2ccccc2C1 | · | – | – | 100 | – | – | 136 | 60
SMILES | HIF act | PLCb3 inh | PLCg1 inh | AHR act | sPLA2-III inh | CR mimetic SO | AHR act cf | PXR act counter
FC(F)(F)C(F)(F)c1nc2nc(Cl)c(Cl)nc2[nH]1 | · | – | – | · | – | · | · | ·
S=c1nc(COc2ccccc2)[nH]c2ccccc12 | – | – | – | 124.4 | – | – | 125.1 | 13.6
Cc1nnc(Nc2ccc3c(c2)OCO3)c2ccccc12 | – | – | – | 84 | – | – | 105 | 161
O=C(NCC(c1ccco1)N1CCCC1)c1ccccc1F (stereo not given) | – | – | – | – | – | – | · | ·
O=C1CC(N2CCN(Cc3ccccc3)CC2)C(=O)N1c1ccc2c(c1)OCCO2 (stereo not given) | – | – | – | – | – | – | · | ·
CCOc1ccc2nc(NC(=O)Nc3cccs3)sc2c1 | – | – | – | 96 | – | – | 90 | 12
Cc1nc(NC(=O)C2CC2)sc1C(=O)Nc1ccc(Br)cc1 | – | – | – | 102.7 | – | – | 103.9 | 32.5
COc1ccc(C(=O)Nc2cc(OC)c(NC(=O)c3ccco3)cc2OC)cc1 | – | – | – | 82.3 | – | – | 110.0 | ·
O=C1CCC[C@H]2C[C@H](NCCc3ccncc3)CC[C@]23CCCN13 | · | – | – | · | – | · | · | ·
CCc1cccc(NC(=O)C2CCCN(c3cnccn3)C2)c1 (stereo not given) | – | – | – | 91 | – | – | 58 | 41
CSCc1c(C(=O)Nc2ccc3c(c2)OCO3)oc2ccccc12 | – | – | – | 91.5 | – | – | 109.2 | 44.5
CCN(C(=O)CSc1nc2n[nH]c(C)c2c(=N)n1-c1ccc(Cl)c(C)c1)c1cccc(C)c1 | – | – | – | – | – | – | · | ·
Cc1cccc(C(=O)N[C@H]2CC[C@@]34CCCN3C(=O)CCC[C@H]4[C@H]2C)c1 | · | – | – | · | – | · | · | ·
c1cn(CCCNc2ncnc3sc4c(c23)CCC4)cn1 | – | – | – | 128.0 | – | – | 91.7 | 17.8
Cn1c(=O)c([N+](=O)[O-])c(NCCc2ccccc2)c2ccccc21 | – | – | – | 81.3 | – | – | 89.4 | 48.6
N#Cc1ccc(C23OCCN2CCn2nc4ccccc4c23)cc1 (stereo not given) | · | – | – | 102.8 | – | – | 108.5 | 94.7
COc1ccc2nccc(/C=C/c3ccnc4ccc(OC)cc34)c2c1 | – | – | – | 104.8 | – | – | 95.6 | 33.7
COc1cccc(-c2cc(C(=O)N3CCN(S(=O)(=O)c4ccccc4)CC3)[nH]n2)c1 | – | – | – | – | – | – | · | ·
Cc1ccsc1/C=N/NC(=O)c1c[nH]c2ccccc12 | – | – | – | 101.5 | – | – | 142.1 | 41.6
O=[N+]([O-])c1cccc2ccc(/C=C/c3ccc(C(F)(F)F)cc3)nc12 | – | – | – | 82 | – | – | 96 | 15
C[C@H](CO)N1C[C@H](C)[C@@H](CN(C)S(=O)(=O)c2cn(C)cn2)Oc2ccc(NC(=O)C3CC3)cc2C1=O | · | – | – | – | – | – | · | ·
CCOC(=O)N1CCN(C(=O)C2CCC(=O)N(Cc3cccc(C(F)(F)F)c3)C2)CC1 (stereo not given) | – | – | – | – | – | – | · | ·
